{
  "source": "PubChem BioAssay AID686979",
  "about": "(National Center for Advancing Translational Sciences (NCATS), 2013)",
  "note": "Where “and” joins values, the source holds several entries; their conditions need not be identical. Equal values may be shown once. Out of some 420,000 compounds screened, about 50,000 (12%) were called active. Entries that show only a call come without a potency. Another 26% or so got no clear call; they are omitted. This is one part of a sample in which actives are shown more often than they occur. Values without a mark were called inactive. Calls follow the shape of the dose curve; as a rule, active = well fitted inhibition curve with a large enough effect; inconclusive = small, poorly fitted or top-dose-only effect; inactive = flat fitted curve, though single readings scatter. Potency is read from the fitted curve at half-maximal effect.",
  "data": [
    {"test": "qHTS for Inhibitors of human tyrosyl-DNA phosphodiesterase 1 (TDP1): qHTS in cells in presence of CPT; also: nearly all actives have a fitted effect of over 55% in size", "details": "chicken DT40 Tdp1-/-;hTDP1 cells + 20 nM CPT, ATP luminescence, 48 h; series mostly up to 46.2 µM", "how_it_was_run": "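Chicken DT40 Tdp1-/- cells stably complemented with human TDP1 were seeded at 400 cells/well in medium containing 20 nM camptothecin, exposed to pin-transferred compounds, and grown at 37 °C for at least 48 hr. Viability was read as ATP luminescence.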", "values": [
      {"smiles": "CNC(=S)N/N=C1\\C2CN3CCN(C2)CC1(c1ccccc1)C3", "Potency": "inactive"},
      {"smiles": "CCc1ccccc1NC(=O)c1sc2nc3c(cc2c1N)CN(Cc1ccccc1)CC3", "Potency": "7.31 µM (active)"},
      {"smiles": "C/C(=C\\C=C/[C@@H](C)C(=O)O)[C@H]1CN[C@H](C(=O)O)[C@@H]1CC(=O)O", "Potency": "inactive"},
      {"smiles": "CCN1CC2C3CCC(C)(O3)C2C1", "note": "(centres undefined)", "Potency": "inactive"},
      {"smiles": "CC(=O)c1ccc(S(=O)(=O)N2CCN(c3nc4c(C)c(C)ccc4cc3C#N)CC2)cc1", "Potency": "7.08 µM (active)"},
      {"smiles": "CCOCCCNC(=O)c1c(NC(=O)c2nc(SC)ncc2Cl)sc2c1CCCC2", "Potency": "6.51 µM (active)"},
      {"smiles": "CC12CN3CC(C)(CN(C1)C3c1cccs1)C2", "note": "(centres undefined)", "Potency": "inactive"},
      {"smiles": "CN(C)c1nc(N(C)C)nc(N(C#N)CCCl)n1", "Potency": "inactive"},
      {"smiles": "COc1c(O)ccc2c1-c1c3c(cc4c1C(C2)N(C)CC4)OCO3", "note": "(centres undefined)", "Potency": "inactive"},
      {"smiles": "OC(CNC1CCCCC1)c1ccccc1", "note": "(centres undefined)", "Potency": "inactive"},
      {"smiles": "Clc1cccc(Cl)c1Cl", "Potency": "inactive"},
      {"smiles": "O=C1NC(=O)N(Cc2ccco2)C(=O)/C1=C\\c1cccn1CCOc1ccccc1", "Potency": "inactive"},
      {"smiles": "O=c1[nH]c(=O)n(CCc2ccccc2)c(O)c1/C=N/N1CCOCC1", "Potency": "inactive"},
      {"smiles": "O=C(/C=C/c1cccs1)c1cc(Cl)ccc1OC(=O)N1CCOCC1", "Potency": "16.4 µM (active)"},
      {"smiles": "CC(CCC(=O)O)C1CCC2C3C(O)C[C@@H]4CC(O)CC[C@@]4(C)C3CC[C@@]12C", "note": "(some centres undefined)", "Potency": "inactive"},
      {"smiles": "CCOC(=O)CC(SP1(=S)OCC2(CCCCO2)C(C2CCCCO2)O1)C(=O)OCC", "note": "(centres undefined)", "Potency": "inactive"},
      {"smiles": "COc1cc([C@@H]2c3cc4c(cc3[C@H](OC(C)=O)[C@H]3COC(=O)[C@H]23)OCO4)cc(OC)c1OC", "Potency": "0.0794 µM (active)"},
      {"smiles": "C[C@@]12CCC3C(CC[C@@H]4CC(O)CC[C@@]34C)C1CCC2O", "note": "(some centres undefined)", "Potency": "inactive"},
      {"smiles": "CC(=O)c1c(O)c(C)c(O)c(Cc2c(O)c3c(c(C(=O)/C=C\\c4ccccc4)c2O)OC(C)(C)C=C3)c1O", "Potency": "13.3 µM (active)"},
      {"smiles": "Nc1ccc(Cc2ccc(N)c(Cl)c2)cc1Cl", "Potency": "inactive"},
      {"smiles": "OC1/C(=C/c2ccc(C(F)(F)F)cc2)N2CCC1CC2", "note": "(centres undefined)", "Potency": "inactive"},
      {"smiles": "CC1C(=O)OC2CCN3CC=C(COC(=O)C(C)(O)C1(C)O)C23", "note": "(centres undefined)", "Potency": "5.8 µM (active)"},
      {"smiles": "Oc1ccc2c3c1OC1[C@H](O)CC[C@@]4(O)[C@@H](C2)N(CC2CC2)CC[C@]314", "note": "(some centres undefined)", "Potency": "inactive"},
      {"smiles": "NCCc1ccc(S(=O)(=O)F)cc1", "Potency": "inactive"},
      {"smiles": "Cc1cc(OCc2cc(C(=O)O)oc2C)c2c3c(c(=O)oc2c1)CCCC3", "Potency": "inactive"},
      {"smiles": "CC(=O)Nc1cc(-c2cccc(CO)c2)cn2c(-c3cccc(C(F)(F)F)c3)cnc12", "Potency": "11.6 µM (active)"},
      {"smiles": "O=C(O)/C=C/c1ccc2c(c1)OCO2", "Potency": "inactive"},
      {"smiles": "CN1CCC(N(C)Cc2cccnc2)CC1", "Potency": "inactive"},
      {"smiles": "COC(=O)C1=C(c2ccc(C(C)=O)cc2)C[C@@H]2CC[C@H]1N2C(=O)NCCNC(C)=O", "Potency": "inactive"},
      {"smiles": "CCCCn1c(O)c(C(CC)=NCc2ccco2)c(=O)[nH]c1=O", "Potency": "inactive"},
      {"smiles": "O=c1[nH]c(=O)n(CCc2ccc(F)cc2)c(O)c1/C=N/N1CCCCC1", "Potency": "inactive"},
      {"smiles": "CNC(=O)O/N=C(\\N)Cc1csc2ccccc12", "Potency": "inactive"},
      {"smiles": "CC(=CCOc1ccc2ccc(=O)oc2c1)C1=CC(=O)C(C)(C)O1", "Potency": "5.8 µM (active)"},
      {"smiles": "CSc1ccc(C(=O)C2CCCN(Cc3ccn[nH]3)C2)cc1", "note": "(centres undefined)", "Potency": "inactive"},
      {"smiles": "COC(=O)C1=C(c2ccccc2)C[C@@H]2CC[C@H]1N2C(=O)NCc1ccco1", "Potency": "inactive"},
      {"smiles": "CCOC(=O)CNC(=O)N1Cc2cc(N3CCCCC3)ccc2-n2nncc2C1", "Potency": "inactive"},
      {"smiles": "Cn1c(O)c(C=Nc2ccc3c(c2)CCC3)c(=O)n(C)c1=O", "Potency": "inactive"},
      {"smiles": "CC(=O)N(C1=NCCCS1)c1ccccc1F", "Potency": "inactive"},
      {"smiles": "Cc1ccc(Cn2nnnc2CN2CCC(n3nnc4ccccc43)CC2)cc1", "Potency": "inactive"},
      {"smiles": "O=C(NCC(c1cccnc1)N1CCN(c2ccccc2)CC1)Oc1ccccc1", "note": "(centres undefined)", "Potency": "inactive"},
      {"smiles": "COc1ccc(N=Cc2c(O)n(C)c(=O)[nH]c2=O)cc1", "Potency": "inactive"},
      {"smiles": "OCC#CC[N+]1(CC#Cc2ccccc2)CCCC1", "Potency": "inactive"},
      {"smiles": "O=C1/C(=C\\c2ccc3c(c2)OCO3)N2CCC1CC2", "Potency": "inactive"},
      {"smiles": "O=c1c2ccccc2nc(/C=C/c2ccc(F)cc2)n1-c1ccccc1O", "Potency": "23.1 µM (active)"},
      {"smiles": "O=C(COc1ccc2ccccc2c1)N1CCN(Cc2ccncc2)CC1", "Potency": "inactive"},
      {"smiles": "O=C(CCC(=O)N1C[C@H]2C[C@@H](C1)c1cccc(=O)n1C2)NCc1ccccc1C(F)(F)F", "Potency": "inactive"},
      {"smiles": "CCOc1ccc(-c2cc(C)[n+](CCN(CC)CC)c(-c3ccc(OCC)cc3)c2)cc1", "Potency": "0.206 µM (active)"},
      {"smiles": "CC[N+]1(CCOC(=O)C(O)(c2ccccc2)c2ccccc2)CCCCC1", "Potency": "inactive"},
      {"smiles": "CC[C@]1(O)C(=O)OCc2c1cc1n(c2=O)Cc2cc3ccccc3nc2-1", "Potency": "0.0168 µM (active)"},
      {"smiles": "O=c1c2ccccc2nc(-c2ccccc2)n1-c1ccccn1", "Potency": "inactive"},
      {"smiles": "Cc1nc2ccccn2c1P(=S)(N1CCCCC1)N1CCCCC1", "Potency": "20.6 µM (active)"},
      {"smiles": "C1CC[C@H]([C@@]23C[C@H](C[C@H]4CCCN[C@H]42)[C@@H]2CCCCN2C3)NC1", "activity change, negative = growth inhibition": "-5.16% [at 9.04 µM]"},
      {"smiles": "CNC(=O)Nc1ccc(C(O)(C(=O)OC)C(F)(F)F)cc1", "note": "(centres undefined)", "Potency": "inactive"},
      {"smiles": "COc1cc(C[C@H](C)N)c(OC)cc1Br", "Potency": "inactive"},
      {"smiles": "C[C@H]1CN([C@@H](C)CO)C(=O)CCCn2nncc2CO[C@H]1CN(C)C(=O)Oc1ccccc1", "Potency": "inactive"},
      {"smiles": "CC[N+](C)(CC)CCC[n+]1c(-c2ccccc2)c2cc(N)ccc2c2ccc(N)cc21", "Potency": "2.58 µM (active)"},
      {"smiles": "COP(=O)(NS(=O)(=O)c1ccccc1)OC", "Potency": "inactive"},
      {"smiles": "NC(=O)Nc1cccc(C(F)(F)F)c1", "Potency": "inactive"},
      {"smiles": "CC[N+](CC)(CC)CCCCCCCCCC[N+](CC)(CC)CC", "Potency": "inactive"},
      {"smiles": "COC1C(O)C(C)OC(OC2CCC3(C=O)C(CCC4C3CCC3(C)C(C5=CC(=O)OC5)CCC43O)C2)C1O", "note": "(centres undefined)", "Potency": "0.206 µM (active)"},
      {"smiles": "CC1CCCCN1Cc1cccnc1", "note": "(centres undefined)", "Potency": "inactive"},
      {"smiles": "CC12CCC3C(CCC4CC(=O)CCC43C)C1CC(=NO)C2=O", "note": "(centres undefined)", "Potency": "inactive"},
      {"smiles": "c1ccc(CCCCN2CCC(c3ccccc3)CC2)cc1", "Potency": "16.8 µM (active) and 23.1 µM (active)"},
      {"smiles": "COc1ccccc1N=Nc1c(O)[nH]c(=S)[nH]c1=O", "Potency": "inactive"}
    ]}
  ]
}
